In PubChem BioAssay (EPA / NIEHS):
Values joined by “and” are separate entries in the source; they are usually repeats but may differ in a detail not shown here. Equal values may be shown once. Records with an inconclusive call do not appear. Active and inactive are the calls of the source. How the source made its calls: active means hit-call score of the fitted dose curve at least 0.9, where 1 is the maximum; inconclusive means response in the unintended direction; inactive means score below 0.9.

What follows are compounds tested against human Peroxisome Proliferator-activated Receptor alpha (PPARa), PPARA (gene 5465) (UniProt Q07869) (assay: NVS_NR_hPPARa: NovaScreen (NVS) Nuclear Receptor Binding Assay for human Peroxisome Proliferator-activated Receptor alpha (PPARa) (AID 2283359)).
Chain of human Peroxisome Proliferator-activated Receptor alpha (PPARa), PPARA (gene 5465) (Q07869 whole entry, looked up): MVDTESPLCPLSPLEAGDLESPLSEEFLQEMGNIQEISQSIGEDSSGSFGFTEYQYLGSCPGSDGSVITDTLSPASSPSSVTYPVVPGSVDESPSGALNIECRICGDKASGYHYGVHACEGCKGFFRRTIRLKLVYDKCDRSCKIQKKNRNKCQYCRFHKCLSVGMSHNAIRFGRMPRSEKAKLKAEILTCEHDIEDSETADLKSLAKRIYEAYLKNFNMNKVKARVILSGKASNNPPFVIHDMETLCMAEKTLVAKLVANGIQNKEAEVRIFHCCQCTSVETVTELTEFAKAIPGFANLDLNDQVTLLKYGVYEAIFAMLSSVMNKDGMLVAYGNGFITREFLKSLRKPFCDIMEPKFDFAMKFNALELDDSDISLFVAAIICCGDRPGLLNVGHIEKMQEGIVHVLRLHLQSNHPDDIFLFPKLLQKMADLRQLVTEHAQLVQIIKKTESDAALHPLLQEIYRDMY
Experimental: NVS_NR_hPPARa is a biochemical, single-readout assay that uses extracted gene-proteins in a cell-free assay. Measurements were taken 1 hour after chemical dosing in a 384-well plate.NVS_NR_hPPARa is one of one assay component(s) measured or calculated from the NVS_NR_hPPARa assay. It is designed to make measurements of fluorescent resonance energy transfer, a form of binding reporter, as detected with fluorescent resonance energy transfer signals by Time-Resolved Fluorescence Resonance Energy Transfer (TR-FRET) technology.Data from the assay component NVS_NR_hPPARa was analyzed into 1 assay endpoint. This assay endpoint, NVS_NR_hPPARa, was analyzed in the positive analysis fitting direction relative to DMSO as the negative control and baseline of activity. Using a type of binding reporter, loss-of-signal activity can be used to understand changes in the binding as they relate to the gene PPARA. Furthermore, this assay endpoint can be referred to as a primary readout, because the performed assay has only produced 1 assay endpoint. To generalize the intended target to other relatable targets, this assay endpoint is annotated to the nuclear receptor intended target family, where the subfamily is non-steroidal.
Binding assays used specific radioligands (tritiated, iodinated) with non-radioactive competitive displacement ligands in agonist or antagonist protocols (as indicated) and various reference compounds and inhibitors to titrate specific binding to receptors and transporters. Most enzyme assays (CYPs, kinases, phosphatases, proteases, HDACs) used recombinant protein and specific substrates (fluorescence mostly, some colorimetric and radioactive) and inhibitors, followed by a biochemical separation of substrate and product. All assays for the biochemical HTS were initially run in duplicate at a single concentration (10 uM for CYP450 assays and 25 uM for all others). […] Each assay was run with positive and negative controls, and concurrent controls on every plate. The follow-up (secondary) screen tested active chemical-pairs in concentration series, as well as a few additional assays not tested in the primary screen, some selected negative inactives, and several cases re-run in the concentration series for confirmatory purposes.
`CCCCCCCCCCCCOS(=O)(=O)O` was tested, and the AC50 was 15.8 µM (active) and 8.71 µM (active).
For `Cc1cc(Cl)ccc1O`, the outcome was “inactive”.
In the case of `O=[N+]([O-])c1ccc(Cl)c([N+](=O)[O-])c1`, the outcome is reported as “inactive”.
`CCCCCCCCCCCCc1cccc(S(=O)(=O)O)c1` was tested, and the AC50 was 9.25 µM (active).
With `CCC[CH2][Sn]([Cl])([Cl])[CH2]CCC` the AC50 was 12 µM (active).
With `N#CCCC(Br)(C#N)CBr` (stereo unspecified) the outcome was “inactive”.
In the case of `N#Cc1cccnc1`, the outcome is reported as “inactive”.
`CC(C)(C)c1ccccc1O` was tested, and the outcome was “inactive”.
In the case of `O=C1c2ccccc2C(=O)C1C(=O)C(c1ccccc1)c1ccc(Cl)cc1` (stereo unspecified), the outcome is reported as “inactive”.
`N#CCC#N` was tested, and the outcome was “inactive”.
`Oc1cc(Cl)c(Cl)cc1Cl` was tested, and the outcome was “inactive”.
